{"source": "paper PMC12864922", "about": "“TDP-43 directly inhibits mRNA accumulation in neurites through modulation of mRNA stability”", "binders": {"B1": {"name": "ENSMUSG00000028439.291|Fam219a|94:98 (ssRNA)", "RNA": "GGGAGUUCUACAGUCCGACGAUCGCUUCGAUAUCCGCAUGCUAGUGUCUCUCCUUCAGGCGCCCCACAUGCCAGCAUUUCCACCCUCUGGAUUCUCCUCACAUGUCACUCUCCAGGUGCCGGGGCCUAGAGUGGGCCACACAGAAGGAGGAGUGGGGCUGUUGGCUUAGGAAGGGAAGCGCCUCUCUGUACACCACAACCAGGAGCUGCCCACUCCCCACACCUCCAGCCCAGCUUACCUCCCCCUAGUACAGAGAUCCUAAUUAGAUAAGAAAAUGCCAAGGGAGGCAAGCCAGAGAAAGCACUCUUGCGGUCGCACUAGUGUGGAAUUCUCGGGUGUCAAGG"}, "B2": {"name": "ENSMUSG00000090935.679|Synj2bp (ssRNA)", "RNA": "GGGAGUUCUACAGUCCGACGAUCGCUUCGAUAUCCGCAUGCUAUGAACCUUGAGAUUCACCACUGUCAGGAGCUCUCUCUCUCUGCUUAGAAUCAUCCAGACAGCGGGCUGGUCAGCCCACAUUAAAUAAGAACAUGUGGGACUAGAAUUCAGUCAACAAUGACAUGUUUCAUCAGGUGGUUAAAAUGUACAGAUUCUGUUGGAAAUGUUCCAUGGUAUUUCAAUAGCCAGAAUGAAGAACUGGGCUAAGUCCAGAGCUCUGCUCUCUGAGCAUCUGCCCCAGAUACAGAGGCAGAGUAUGAACUCUUGCGGUCGCACUAGUGUGGAAUUCUCGGGUGUCAAGG"}, "B3": {"name": "ENSMUSG00000043670.52|Diras1|235:240 (ssRNA)", "RNA": "GGGAGUUCUACAGUCCGACGAUCGCUUCGAUAUCCGCAUGCUACACCAGCCUACAGUAAGGUUGGGCUCCAUCCCUGCCUCUUCACACCUCCAUAGCUUCAUCCUUUGCAGACCUCUCCCUCUAUAUCUCUUUGCUCCCCCACCCCCAUUCUAUCUGCACCCCACAACCACACACUGGAGGUUUGAUCCCUGUGGAUCUGAAAACAGGGACCUGGCUAAGGAACUGCUCAUCCCAGUCAGGCCCAGAGAGGUUACCUUGCCUCUCCAUCUCUGUCCCACACACCCCAGCCAUGCCCACUGUCCCUCUUGCGGUCGCACUAGUGUGGAAUUCUCGGGUGUCAAGG"}, "B4": {"name": "ENSMUSG00000029028.191|Lrrc47 (ssRNA)", "RNA": "GGGAGUUCUACAGUCCGACGAUCGCUUCGAUAUCCGCAUGCUACCCAUCUCUGUGCAUCCUGACUGCGCACAUCCCAUCUCCGCAUGUGUACGCAUCUGUACCAGCACACAGCUGCCAUCCCUCGAGCCACAGUGCCUGGUCCUAAGGACCCAGCAGCUGCACAGAGGACUUGGUGGCCCCGUGCCUUGCCAUCUGGCUGAGAAGAGAACCAGACCCUCAGCCUUCCCCCUCGACACCUUCUCGUUGGUGACCUCUGACCUUAAAGGACCAUUUCUACCUUCUGUAAAAGAACACCUGUUUGGCUCUUGCGGUCGCACUAGUGUGGAAUUCUCGGGUGUCAAGG"}, "B5": {"name": "ENSMUSG00000061578.1057|Ksr2 (ssRNA)", "RNA": "GGGAGUUCUACAGUCCGACGAUCGCUUCGAUAUCCGCAUGCUAUGUGAAAGUCUGAUGACUCAAAUCAAAGUUUGGUUUUUCUUUUCUACUACUCUGAAGGAAAAUCUCAGCUUGGCUAUUUCUUCAUGUUUUAAAAAUGUCUUGACUUCUCUCAGCAACCAACUUCAGGUGCCAGGAUAUGAGAUGCUAAGGUUCAGGGGUGGUGGAGGUGAUUCUAUCCAGUGGCCAGCAAUACCCAAAAGCAGCCAACCAUGAAAAUAGAGGUUUGUAAUGUACAGAAGGCUGGGGGAGCUUUCAGGGGUCUCUUGCGGUCGCACUAGUGUGGAAUUCUCGGGUGUCAAGG"}, "B6": {"name": "ENSMUSG00000043670.174|Diras1 (ssRNA)", "RNA": "GGGAGUUCUACAGUCCGACGAUCGCUUCGAUAUCCGCAUGCUACAGCAAAGUCCCUGUGUGCGGUGAUAGGACUAGUGGCUGCUGCCCUAGGGCUCUGACAGAAUCUGAGCCUCUUUGCUGGUCAUGUGUACUCUGGAGACUGUCCCCCAUGUCUGCCCUGAGUUACGGAGCCCCUGUGGUAUCUGCGAGACUGUCCAGGAGACUUGAGUGGCUCCUGGGCCUGUGUCCCACCCAGAUGAGGGUGACUUAGAAUUCUGUGUUUAUGUGCCUGUGUGUGUGGAUGGGUGUGUGUCUGUCUUGGGCUCUUGCGGUCGCACUAGUGUGGAAUUCUCGGGUGUCAAGG"}, "B7": {"name": "ENSMUSG00000029636.81|Wasf3|153:157 (ssRNA)", "RNA": "GGGAGUUCUACAGUCCGACGAUCGCUUCGAUAUCCGCAUGCUAUGAUGUCUUCCAACCAGUGGGUGAUACGUUUUCCUGUUUCUUCCCUUUGCAAAUUGAAUUCCAGGUAGAUAUGGUUGUAGAGGGGAAAGUUUAACAAAUCAGAAUGAAAUGUUUGUCUGUUUGCACACUGGGCCUGGUGGCCUCCAAGGAAAACACAACGAUCGUUUGCUUUCUCUAUCUUGGCGCUUGCAACCGAGAGCGGCCAUUUUUAUGAGGGGAGCCCUGUGGGUACUCAUGUGGAAAGUGCCCACUGACUUUGGCUCUUGCGGUCGCACUAGUGUGGAAUUCUCGGGUGUCAAGG"}, "B8": {"name": "ENSMUSG00000029028.64|Lrrc47 (ssRNA)", "RNA": "GGGAGUUCUACAGUCCGACGAUCGCUUCGAUAUCCGCAUGCUAUGGGUAUGCUGUAGAUGUCUGUGUAGGUGUGGAUAUGCUGUAGGUAUCUGGGUGUGCUGUAGGUGUCUGUGUGGGUGUGGGUGUGCUGUGGGUGUCUGUGUGGGUGUGCUGUAGGUGUCUGUAGGUGUGGGUAUGCUGCAGGUGUGGGUGUGCUGUAGAUCUCUAUAGGUGUGGGUGUGCUGUAGGGGUCUGUGUGGGUAUAGGUGUGGGUGUGCUGUAGAUUCUGUGUAACUGGUUCUUUGCUGUUUCUCUGGGUGUUUCUCUUGCGGUCGCACUAGUGUGGAAUUCUCGGGUGUCAAGG"}, "B9": {"name": "ENSMUSG00000058297.508|Spock2 (ssRNA)", "RNA": "GGGAGUUCUACAGUCCGACGAUCGCUUCGAUAUCCGCAUGCUAUAGCCUGGGAGUUCUGGCAGGAGGCAAAGUUGGUGAGAGUCCUGGGACAUCUUACCCCCAGUGUUCCACAGGAGUCGUGACCACGUGUGAUGGGUGGGCACAGGUCUGCCUUGCUCCAGCCCCCUCCCUUGGUUUCUGUUGGUACCCAUUUGGCUUUUAUCUGCUUUCUGCUUCACCACUAAGUGCGUAGGUGGGGUCUUUUGAUAUCGGCUCCCCAAAGCCCAAGCCCACAGCCCUAGGAGAGAACCAGGGGCCCAUCUCUCUUGCGGUCGCACUAGUGUGGAAUUCUCGGGUGUCAAGG"}, "B10": {"name": "ENSMUSG00000031028.667|Tub|229:233 (ssRNA)", "RNA": "GGGAGUUCUACAGUCCGACGAUCGCUUCGAUAUCCGCAUGCUAAGGACAGGCAAAAUUUCUCUAGCUGAGAGCACACUUAGCCAGUUUUCACGCCUAGAACAUAUAUGUCGAUUUGCACAUGAUUGUCUUUUCCUAUUUUGGAGUGGUCAGACAUUUUAUUUUUGUUCAAAAUUAUCUGGAGUUUUAGACAAACUUGCAAAACUGUGCUUUUAUUAAGUGACUUUUUGAAUAAACUUUUUGGUAUUCUGAAGCAAAUGUAUUUAUUUAUUGCAUACUGCAAUGACAAACUUGGUAUUUUCCCACUCUUGCGGUCGCACUAGUGUGGAAUUCUCGGGUGUCAAGG"}, "B11": {"name": "ENSMUSG00000058297.445|Spock2|189:193 (ssRNA)", "RNA": "GGGAGUUCUACAGUCCGACGAUCGCUUCGAUAUCCGCAUGCUAUGGUGGGGCUGAAGGUUCCCAAGUAGCUUCUAGUUAAGCAAGCUUCGUGUUUCCUCAGGAGCAAGGUCACACAGGUCAGAUUAUUGUCGGUCCUGCGGGCCUCAUCCUUGAAUAAGCUGCCUGCCCAGUUCCUCCAUCCGUGUUCCUGCCUGCUCCCGUUCCCUUGUUGCGGGCAGGAGAGGUAGGGCACACAUGGAAAGAGUUCAACCAAAUUACGGCAGCACCACAUCUUGCCGAGCCCUGGAGCUGCCCUACUAAGACUCUUGCGGUCGCACUAGUGUGGAAUUCUCGGGUGUCAAGG"}, "B12": {"name": "ENSMUSG00000028439.22|Fam219a|136:142 (ssRNA)", "RNA": "GGGAGUUCUACAGUCCGACGAUCGCUUCGAUAUCCGCAUGCUACGCUGACCUGGGCCCGGUGGGAUGCAGCAGGAGAGACCCCUACCCUGCUGGUCCACUGGUCCCCAGCCCCGCGCCUCUUAGAGCCGCCAACCUCGUAACAGUCAUUGCUUCCUCCUAUGGUAGGACGUGUACCUCACACACAUCAAGGAGCCGGAGAAACCAAAACCGGGUCUGUCUCCAGCCCCGGGGCUGAGGAGGGGUGGGCACUGUUUGUUCGGUUACUUGGGGGGAACCACACCCAAGCACCCUGCCACCUCUCCCUCUUGCGGUCGCACUAGUGUGGAAUUCUCGGGUGUCAAGG"}, "B13": {"name": "ENSMUSG00000061578.153|Ksr2|12:16;34:49;85:89 (ssRNA)", "RNA": "GGGAGUUCUACAGUCCGACGAUCGCUUCGAUAUCCGCAUGCUAGACGGUCCUGGCAUACCAUGAUGGGUUACAUGGCACACACACACACACAAACUGUUUACAAUGGUCUCCCUGCCUCUCACGGGCACACAUCCAGGAGAAUGCACAUAGAGAGGUUCUGUGGUCUCUGCUGUCGCCUGGUGCUGAAUCCUGAGUGGUUUCCCCACUGAGGACCCUGUGACCCUGUGACCCUUGGCCCCUCCCUUAUUGUGCACACUCAGCACCCCAUCUUCCAAGCCUUUCUUCAUCCCCCACCUUCUUUUCUCUUGCGGUCGCACUAGUGUGGAAUUCUCGGGUGUCAAGG"}}, "note": "Whole data set: some 9,900 sequences, median “r (bound/input frequency ratio)” near 0.7, cut for the highest 2% near 6.5. Shown is part of a subset that was picked to be rich in the highest values."}
{"target": "TDP-43 (Homo sapiens, UniProt Q13148 1-414)", "sequence (Q13148 whole entry)": "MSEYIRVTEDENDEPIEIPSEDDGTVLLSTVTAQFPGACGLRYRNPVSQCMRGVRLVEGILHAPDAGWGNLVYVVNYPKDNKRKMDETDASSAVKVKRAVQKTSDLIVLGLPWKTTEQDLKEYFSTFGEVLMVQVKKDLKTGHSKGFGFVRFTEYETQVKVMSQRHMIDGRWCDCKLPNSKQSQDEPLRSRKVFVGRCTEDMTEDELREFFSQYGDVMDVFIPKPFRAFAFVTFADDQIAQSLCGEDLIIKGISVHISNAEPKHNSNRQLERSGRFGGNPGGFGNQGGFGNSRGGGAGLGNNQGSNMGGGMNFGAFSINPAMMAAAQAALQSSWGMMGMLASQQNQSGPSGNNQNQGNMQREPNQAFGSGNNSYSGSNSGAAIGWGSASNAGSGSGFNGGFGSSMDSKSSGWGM", "experiment": "RNA Bind-n-Seq with designed 260-mer pool; 25 mM Tris-HCl, 150 mM KCl, 3 mM MgCl2, BSA (printed 500 mg/mL), 20 units/mL SUPERase IN; pH not stated; 500 nM RNA pool, 1 h, 4 C; TDP-43 5, 50, 500 nM; high values mean tight binding", "settings": "protein: recombinant; tags: SBP (GST cleaved off with PreScission; pGEX-GST-SBP)", "procedure,_shortened": "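For each oligo, R gives binding as its mapped-read-normalized abundance after pulldown divided by its abundance in input. Bead-captured SBP-tagged TDP-43 (5, 50 or 500 nM) was incubated with 500 nM of an in vitro-transcribed 260-nt 3′ UTR oligo pool for 1 h at 4 °C in 25 mM Tris-HCl, 150 mM KCl, 3 mM MgCl2, BSA and SUPERase IN on streptavidin beads. Washed, biotin-eluted RNA was reverse transcribed, PCR-amplified and sequenced.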"}
{"binder": "B1", "binding signal": "0.63 R (bound/input frequency ratio)"}
{"binder": "B2", "binding signal": "0.733 R (bound/input frequency ratio)"}
{"binder": "B3", "binding signal": "2.23 R (bound/input frequency ratio)"}
{"binder": "B4", "binding signal": "0.696 R (bound/input frequency ratio)"}
{"binder": "B5", "binding signal": "0.83 R (bound/input frequency ratio)"}
{"binder": "B6", "binding signal": "5.89 R (bound/input frequency ratio)"}
{"binder": "B7", "binding signal": "5.11 R (bound/input frequency ratio)"}
{"binder": "B8", "binding signal": "5.28 R (bound/input frequency ratio)"}
{"binder": "B9", "binding signal": "0.768 R (bound/input frequency ratio)"}
{"binder": "B10", "binding signal": "0.0728 R (bound/input frequency ratio)"}
{"binder": "B11", "binding signal": "0.0933 R (bound/input frequency ratio)"}
{"binder": "B12", "binding signal": "0.559 R (bound/input frequency ratio)"}
{"binder": "B13", "binding signal": "1.47 R (bound/input frequency ratio)"}
